Assay outcomes from PubChem.
Cardiac RTF inh: cardiac RTF calcium desensitization; P19429+P45379; IANBD-labeled cardiac RTF, Ca2+ fluorescence; actives 0.12% (n = 340,000); AID 493244; inhibition, % at 7.15 µM;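 active means inhibition above the mean inhibition of all tested compounds plus 3 SD, cut at about 17% in these data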;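 further: assay run at fixed EC70 calcium of 1.6 mM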
Keap1-Nrf2 PPI: Keap1-Nrf2 (human) interaction inhibition; Keap1 Kelch-Nrf2 peptide fluorescence polarization, 1536-well; inhibition, % at 9.4 µM; actives 0.15% (n = 340,000); AID 504523; in the data active means inhibition above about 12%;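 further: human Keap1 Kelch domain with fluorescein labeled Nrf2 9mer peptide probe; 0% = neutral control wells and 100% = peptide positive control; higher means more block of Keap1 binding to Nrf2 peptide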
Target sequence (Q14145 whole entry, looked up, the tested form may be a part): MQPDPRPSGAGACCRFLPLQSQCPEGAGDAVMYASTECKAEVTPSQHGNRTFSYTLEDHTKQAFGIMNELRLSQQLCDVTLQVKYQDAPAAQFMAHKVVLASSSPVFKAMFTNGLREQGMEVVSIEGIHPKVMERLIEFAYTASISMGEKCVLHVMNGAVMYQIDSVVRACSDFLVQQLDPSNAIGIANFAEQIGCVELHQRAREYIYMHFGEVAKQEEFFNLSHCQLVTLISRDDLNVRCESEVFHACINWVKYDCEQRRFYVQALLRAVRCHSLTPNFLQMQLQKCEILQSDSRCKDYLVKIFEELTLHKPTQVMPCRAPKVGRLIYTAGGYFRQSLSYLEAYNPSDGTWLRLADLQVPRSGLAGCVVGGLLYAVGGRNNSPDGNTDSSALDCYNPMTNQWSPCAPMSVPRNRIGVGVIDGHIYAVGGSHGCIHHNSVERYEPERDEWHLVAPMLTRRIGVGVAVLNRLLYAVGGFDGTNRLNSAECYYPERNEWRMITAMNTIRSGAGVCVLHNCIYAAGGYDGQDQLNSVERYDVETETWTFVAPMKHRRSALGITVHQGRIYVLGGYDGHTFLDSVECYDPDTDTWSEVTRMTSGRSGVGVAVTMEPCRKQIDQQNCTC
cardiac RTF act: cardiac RTF calcium sensitization; IANBD-labeled TnC RTF fluorescence at EC20 calcium; 0% EC20 calcium, 100% full calcium; activation, % at 7.2 µM; actives 0.24% (n = 340,000); AID 493008;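 active means activation above the mean over all tested compounds plus 3 SD, cut at about 30% in these data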;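 further: rise in fluorescence read as greater calcium sensitivity of cardiac thin filaments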
C-LANA FP: KSHV C-LANA DNA binding inhibition. MBP-C-LANA/FAM-LBS DNA binding, fluorescence polarization. inhibition, % at 9 µM. actives 0.078% (n = 340,000). AID 504423;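 active means highest replicate inhibition at or above 60% at 9 µM, even if other replicates fall short; inactive means all replicates below 60% inhibition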;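 further: 0% = neutral control wells and 100% = 4 µM acridine orange control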
LANA-H2A inh: blocks KSHV LANA binding to histone H2A/H2B. actives 0.6% (n = 320,000). cell-free LANA-H2A/H2B peptide, fluorescence polarization. AID 2629. inhibition, % (test concentration not listed). Q9QR71; in the data active means inhibition mostly above about 10%, no sharp cut-off; inactive means mostly below about 6.7%
RTF Ca inh conf: confirmation of inhibitors of cardiac thin filament calcium sensitivity. shares compounds with Cardiac RTF inh. reconstituted cardiac thin filaments, calcium sensitivity fluorescence. inhibition, % at 7.15 µM. actives 8% (n = 360); in the data active means inhibition above about 18%
An asterisk follows results filed as active. Most compounds without a hit are left out; they make up all but 0.99% or so of the library.

O=C(CCc1nc2ccccc2s1)OCc1ccccc1 was read as Cardiac RTF inh -9.4, Keap1-Nrf2 PPI -7.9, cardiac RTF act -1.5, C-LANA FP 0.1 and LANA-H2A inh 1.3.
O=C(NC(=S)N1CCN(C/C=C/c2ccccc2)CC1)c1ccc(Cl)nc1 was read as Cardiac RTF inh -9.7, Keap1-Nrf2 PPI 0.5, cardiac RTF act 12.9, C-LANA FP -0.5 and LANA-H2A inh 3.3.
`N#CC1(NC(=O)CSc2ccccn2)CCCCC1` gave Cardiac RTF inh 0.6, Keap1-Nrf2 PPI -3.1, cardiac RTF act -1.1, C-LANA FP 0.2 and LANA-H2A inh -2.4.
CCOC(=O)C1(Cc2cccc(OC)c2)CCN(CC=C(C)C)CC1 was read as Cardiac RTF inh -17.8, Keap1-Nrf2 PPI 1.0, cardiac RTF act 0.2, C-LANA FP 0.8 and LANA-H2A inh -7.5.
Screening COc1cccc(C2C3CN(C)CC=C3C(C#N)=C(N)C2(C#N)C#N)c1OC (stereo unspecified) returned Cardiac RTF inh -38.5, Keap1-Nrf2 PPI 9.6, cardiac RTF act 24.7, C-LANA FP 36.5 and LANA-H2A inh 4.9.
Cc1cc(C)cc(OCC(=O)Nc2ccccc2N2CCCCC2)c1 was read as Cardiac RTF inh -21.1, Keap1-Nrf2 PPI 0.8, cardiac RTF act -9.2, C-LANA FP 0.1 and LANA-H2A inh 4.5.
Screening CCOC(=O)[C@H](CCc1ccccc1)N[C@@H](C)C(=O)N1C(C(=O)O)C[C@@H]2CCC[C@@H]21 (stereo partly specified) returned Cardiac RTF inh 23.4*, Keap1-Nrf2 PPI -1.3, cardiac RTF act 1.5, C-LANA FP 1.1, LANA-H2A inh -4.3 and RTF Ca inh conf -3.2.
`CCOc1ccc(NC(=O)COc2ccc(S(=O)(=O)N3CCOCC3)cc2)cc1` gave Cardiac RTF inh -6.4, Keap1-Nrf2 PPI 0.3, cardiac RTF act -7.3, C-LANA FP -0.5 and LANA-H2A inh -7.9.
For O=C(Nc1ccc(N=Nc2ccccc2)c(NC(=O)C2CCCO2)c1)C1CCCO1 (stereo unspecified) the results were Cardiac RTF inh 20.5*, Keap1-Nrf2 PPI -0.9, cardiac RTF act -6.2, C-LANA FP -0.6, LANA-H2A inh 9.0 and RTF Ca inh conf -1.0.
Screening Cc1ccc2oc(C(=O)NC3CCS(=O)(=O)C3)c(C)c2c1 (stereo unspecified) returned Cardiac RTF inh 6.7, Keap1-Nrf2 PPI -1.4, cardiac RTF act -2.0 and C-LANA FP -0.1.
Screening O=C(O)c1ccccc1N=Nc1ccc(O)cc1 returned Cardiac RTF inh 18.4*, Keap1-Nrf2 PPI 3.1, cardiac RTF act 0.8, C-LANA FP 5.8, LANA-H2A inh -1.2 and RTF Ca inh conf -5.7.
`CCC(/C=N/NC(=O)CCCCC(=O)N/N=C/C(CC)CC)CC` gave Cardiac RTF inh 1.1, Keap1-Nrf2 PPI 0.7, cardiac RTF act -3.9, C-LANA FP 1.1 and LANA-H2A inh 0.6.
For CCCCC(CC)COC(=O)CCCCC(=O)OCC(CC)CCCC (stereo unspecified) the results were Cardiac RTF inh 6.8, Keap1-Nrf2 PPI -3.5, cardiac RTF act -4.8, C-LANA FP 0.8 and LANA-H2A inh 46.1*.
For O=C(Cc1c(F)cccc1Cl)NNC(=O)c1cccs1 the results were Cardiac RTF inh -4.9, Keap1-Nrf2 PPI 1.7, cardiac RTF act -1.0, C-LANA FP 0.3 and LANA-H2A inh 0.8.
O=C1/C(=C/c2cccs2)COc2ccccc21 was read as Cardiac RTF inh 18.1*, Keap1-Nrf2 PPI 2.1, cardiac RTF act -7.1, C-LANA FP -2.0 and RTF Ca inh conf -3.0.
COc1ccc(NC(=O)CN(C)C(=O)c2cc3c(s2)CCC3)cc1 was read as Cardiac RTF inh 20.1*, Keap1-Nrf2 PPI 3.5, cardiac RTF act -4.3, C-LANA FP 1.1, LANA-H2A inh 1.7 and RTF Ca inh conf 0.4.
CCOc1ccc(S(=O)(=O)/N=C(/c2ccccc2)N(C)C)cc1 was read as Cardiac RTF inh -1.1, Keap1-Nrf2 PPI -3.6, cardiac RTF act 8.0, C-LANA FP 2.8 and LANA-H2A inh 0.7.
`O=C1C=CC2=C3c4cc(O)c(O)cc4CC3(O)COC2=C1O` (stereo unspecified) gave Cardiac RTF inh 37.0*, Keap1-Nrf2 PPI -7.6, cardiac RTF act -28.6, C-LANA FP 107.1* and RTF Ca inh conf 33.7*.
COc1ccc(NC(=O)CN(C)C(=O)c2cc3c(s2)CCCCC3)cc1 was read as Cardiac RTF inh -6.1, Keap1-Nrf2 PPI 2.1, cardiac RTF act -3.6, C-LANA FP 0.9 and LANA-H2A inh 0.6.
CC(C)(C)C1CCc2c(C(=O)NNC(=O)CCCC(=O)O)csc2C1 (stereo unspecified) was read as Cardiac RTF inh 17.2*, Keap1-Nrf2 PPI 0.9, cardiac RTF act -2.5, C-LANA FP 0.0, LANA-H2A inh 8.0 and RTF Ca inh conf 0.0.
O=C(C1CCCCN1S(=O)(=O)c1ccccc1[N+](=O)[O-])N1CCOCC1 (stereo unspecified) was read as Cardiac RTF inh 17.6*, Keap1-Nrf2 PPI 1.7, cardiac RTF act 4.6, C-LANA FP 0.8, LANA-H2A inh 3.5 and RTF Ca inh conf -0.7.
For COc1ccc(-c2nn(-c3ccccc3)cc2C(=O)NCCCn2ccnc2)cc1 the results were Cardiac RTF inh 26.1*, Keap1-Nrf2 PPI 1.0, cardiac RTF act -3.9, C-LANA FP -0.9, LANA-H2A inh -0.9 and RTF Ca inh conf -7.8.
Cc1ccc(CSc2nnc(SCC(=O)N/N=C/c3c[nH]c4ccccc34)s2)cc1 was read as Cardiac RTF inh 23.1*, Keap1-Nrf2 PPI 0.3, cardiac RTF act -7.5, C-LANA FP -0.6 and RTF Ca inh conf 2.6.
CN1CCN(/N=C/c2ccc(Br)cc2)CC1 was read as Cardiac RTF inh 20.1*, Keap1-Nrf2 PPI 0.5, cardiac RTF act -2.1, C-LANA FP -0.6, LANA-H2A inh 1.8 and RTF Ca inh conf -6.0.
Screening NC(=O)CSc1oc(-c2ccco2)nc1S(=O)(=O)c1ccc(F)cc1 returned Cardiac RTF inh 18.0*, Keap1-Nrf2 PPI 2.1, cardiac RTF act -3.3, C-LANA FP 1.6, LANA-H2A inh -0.6 and RTF Ca inh conf -1.7.
Screening COc1ccc(CN(C)CC(=O)Nc2ccc(SC(F)F)cc2)cc1OC returned Cardiac RTF inh 20.1*, Keap1-Nrf2 PPI 2.5, cardiac RTF act 5.0, C-LANA FP -0.8, LANA-H2A inh -0.4 and RTF Ca inh conf 2.9.
For Cc1c(Cl)c([N+](=O)[O-])nn1CC(=O)NCc1cccs1 the results were Cardiac RTF inh 18.2*, Keap1-Nrf2 PPI -1.6, cardiac RTF act 11.1, C-LANA FP -0.8, LANA-H2A inh 1.4 and RTF Ca inh conf -2.6.
`O=c1cc(N2CCc3ccccc32)[nH]c(=O)n1-c1ccccc1Cl` gave Cardiac RTF inh 17.0*, Keap1-Nrf2 PPI 2.3, cardiac RTF act -1.5, C-LANA FP -0.1, LANA-H2A inh -0.6 and RTF Ca inh conf -3.4.
Screening CC1=CC(C)(C)C(C(=O)O)C(C(=O)O)C1 (stereo unspecified) returned Cardiac RTF inh 17.6*, Keap1-Nrf2 PPI -3.2, cardiac RTF act 10.5, C-LANA FP 0.8, LANA-H2A inh 9.2 and RTF Ca inh conf -5.9.
